Test results as given in PubChem BioAssay AID2100 (National Center for Advancing Translational Sciences (NCATS), 2009).
Hit rate of the full screen: of about 300,000 compounds, about 1,200 (0.4%) were called active. About 3% were inconclusive and are not listed. The call rests on the fitted dose curve; in most records, active means well fitted inhibition curve with a large enough effect; inconclusive means small, poorly fitted or top-dose-only effect, or another doubt; inactive means no such curve, though single readings can be large or run the other way. This excerpt belongs to a sample that is enriched for actives.

biological target: Lysosomal alpha-glucosidase (Homo sapiens) (UniProt P10253); assay: qHTS Assay for Inhibitors and Activators of Human alpha-Glucosidase Cleavage of Glycogen; settings: recombinant GAA, glycogen substrate, Amplex Red glucose oxidase fluorescence; series mostly up to 76.3 µM; activity change, negative = inhibition: at the top concentration;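 further: the screen sought inhibitors and activators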;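 on activity change, negative = inhibition: 0% = full enzyme reaction and -100% = no-enzyme basal signal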
Text: NIH Chemical Genomics Center [NCGC] NIH Molecular Libraries Probe Production Centers Network [MLPCN] MLPCN Grant: R03 MH084841-01 Assay Submitter (PI): Wei Zheng NCGC Assay Overview: Alpha-glucosidase is responsible for the hydrolysis of terminal, non-reducing 1,4-linked alpha-D-glucose residues, which releases alpha-D-glucose. It is a lysosomal hydrolase that is required for the degradation of a small percentage (1-3%) of cellular glycogen in humans. Deficiency of this enzyme results in glycogen-storage disease type II (GSDII), also referred to as Pompe disease, an autosomal recessive disorder. Structurally normal glycogen is accumulated in the lysosomes and cytoplasm in affected patients, primarily in muscle tissues. Excessive glycogen storage within lysosomes may interrupt normal functioning of other organelles and leads to cellular injury. In turn, this leads to enlargement and dysfunction of the entire organ involved (eg: cardiomyopathy and muscle weakness). It has been reported that the improper folding and trafficking of alpha-glucosidase resulting from genetic mutations may account for a significant number of Pompe patients. […] We optimized this alpha-glucosidase assay in 1536-well plate format for identification of novel small molecule inhibitors or activators with structures other than the sugar analogs in order to develop new pharmacological chaperones. Previous assays of alpha-Glucosidase have utilized a non-natural fluorescent substrate to probe enzyme activity. The present assay measures enzyme activity on glycogen using a coupled-assay system to glucose oxidase.
NCGC Assay Protocol Summary: This is an enzyme assay using glycogen from bovine liver (Sigma catalog #: G0885) as the substrate and recombinant human alpha-glucosidase as the enzyme preparation. Upon hydrolysis of the substrate, the glucose product can be detected using the Amplex Red Glucose Oxidase Assay Kit (Invitrogen catalog #: A22189). The product of this reaction can be read with a fluorescence plate reader with an excitation at 573 nm and an emission at 610 nm. Data were normalized to the controls for basal activity (without enzyme) and 100% activity (with enzyme). The AC50 values were determined from concentration-response data modeled with the standard Hill equation. Assay buffer for enzyme reaction: 50 mM citric acid (titrated with potassium phosphate to pH 5.0), 0.01% Tween-20 (pH 5.0 is an optimal condition for this enzyme assay) Assay buffer for Amplex Red reaction: Tris-HCl, pH 7.5 1536-well assay protocol for the alpha-glucosidase assay: (1) Add 2 ul/well alpha-glucosidase enzyme solution (4 nM final) (2) Add 23 nL compounds in DMSO solution. The final titration was 0.7 nM to 77 uM. (3) Add 1 ul of glycogen substrate solution (30 ug) (4) Incubate at 37 C for 40 min (5) Add 2 ul tris-HCl buffer with Amplex Red reagents (6) Incubate 45 min at room temperature. (7) Detect the assay plate in a ViewLux plate reader (PerkinElmer) with Ex=573 nm and Em=610nm. Keywords: Alpha-glucosidase, Pompe Disease, pharmacological chaperone, chaperone therapy, high throughput screening, alpha-glucosidase inhibitor, MLSMR, MLSCN, NIH Roadmap, qHTS and NCGC
Potency means the concentration at half of the fitted maximal effect.

Structure (SMILES)	Potency	activity change, negative = inhibition
COc1ccc(-c2cn3nc(N4CCCC(C(=O)NCCCOC(C)C)C4)sc3n2)cc1 (configuration not stated)		4.17% (inactive)
Cc1cc(N/N=C/c2ccccc2F)c2ccccc2n1		-19.4% [at 76.4 µM] (inactive)
COc1ccc(OC)c(Nc2nc(-c3ccc(O)c(O)c3)cs2)c1	28.2 µM (active)	
CCc1ccc(NC(=O)c2sc3nc4c(cc3c2N)CN(CC)CC4)cc1		0.0714% (inactive)
CCn1c2ccccc2c2cc(NC(=O)CNC)ccc21		-2.67% [at 76.4 µM] (inactive)
CCC1CCCCN1S(=O)(=O)c1ccc(NC(=O)c2cc(=O)c3ccccc3o2)cc1 (configuration not stated)		-6.07% (inactive)
Cn1cnc([N+](=O)[O-])c1Sc1ccccc1		1.08% [at 76.4 µM] (inactive)
Cc1cc2cc3c(N)[nH]nc3nc2cc1C	8.91 µM (active)	
Oc1ccc(N2CCN(C(=S)NCc3ccccc3)CC2)cc1	3.16 µM (active)	
N#CCCn1ncc2ccccc21		1.77% [at 76.4 µM] (inactive)
Cc1cc(C)c2c(-n3cccc3)c(NC(=O)OCc3ccccc3)sc2n1		-15.1% [at 76.4 µM] (inactive)
COc1ccc2c(c1)C(C)=CC(C)(C)N2C(=O)CNCc1ccc2c(c1)OCO2		-16.1% [at 76.4 µM] (inactive)
CCS(=O)(=O)N1CCc2cc(C(=O)NCc3ccc(OC)cc3)ccc21		14.8% (inactive)
Cc1ccccc1CNC(=O)CCCn1nc(C)c2sc3ccccc3c2c1=O		-10.6% (inactive)
COc1ccc(CCNC(=O)c2cc(=O)c3c(C)cc(C)cc3o2)cc1OC		12.6% (inactive)
Cc1cccc(OCC(=O)N(Cc2ccc(C(C)C)cc2)Cc2ccco2)c1C		9.65% (inactive)
CN1C(=O)c2cccc3c(N)ccc(c23)C1=O		5.15% [at 76.4 µM] (inactive)
Fc1ccccc1N=C1Nc2cccc3cccc1c23		7.79% [at 76.4 µM] (inactive)
O=C(O)C1CCN(c2ccc([N+](=O)[O-])cc2[N+](=O)[O-])CC1		0.683% [at 76.4 µM] (inactive)
Oc1ccc(Br)cc1/C=N/Nc1ccccn1		-5.32% [at 76.4 µM] (inactive)
CCOc1ccc(-n2c(O)c(/C=N/Nc3nnc(C)c(=O)[nH]3)c3ccccc3c2=O)cc1	39.8 µM (active)	
Cc1cc(C)c2c(-n3cccc3)c(C(=O)NNS(=O)(=O)c3ccc(F)cc3)sc2n1	31.6 µM (active)	
Cc1nn(C(C)C(=O)NCCc2ccccc2)c(=O)c2c1sc1ccccc12 (configuration not stated)		-10.3% (inactive)
O=C1CC(=O)Nc2cc(S(=O)(=O)N3CCN(c4cccc(C(F)(F)F)c4)CC3)ccc2N1		-10.2% [at 76.4 µM] (inactive)
Cc1ccc(CCNC(=O)C2CCN(c3nnc(-n4cccc4CNc4ccc(C)cc4)s3)CC2)cc1		-6.93% (inactive)
CCOC(=O)c1c(C)oc2ccc(N(C(=O)c3ccncc3)S(=O)(=O)c3ccc(CC)cc3)cc12		-5.49% (inactive)

Structure (SMILES)	Potency	activity change, negative = inhibition
O=[N+]([O-])c1ccc(N2CCN(c3ccc(O)cc3)CC2)c(Cl)c1	10 µM (active)	
CCOc1ccc(N(Cc2ccccc2)C(=O)c2nc(S(C)(=O)=O)ncc2Cl)cc1		13.6% (inactive)
COc1ccc(N2CCN(c3cc(C)nc4nncn34)CC2)cc1		9.48% (inactive)
CCc1nn(CC(=O)N2CCN(c3ccc(Cl)cc3)CC2)c(=O)c2cc3occc3n12		-17.1% (inactive)
CCCS(=O)(=O)Nc1c(C(=O)O)[nH]c2ccccc12	3.55 µM (active)	
Cc1ccc(C(=O)NNC(=O)c2cccs2)cc1		3.51% [at 76.4 µM] (inactive)
COc1ccc(-c2noc(CSc3nc4ccc(C)cc4[nH]3)n2)cc1		-11% (inactive)
CCc1ccc(NC(=O)Cn2c(=O)n(CCC(=O)NCc3ccc4c(c3)OCO4)c(=O)c3ccccc32)cc1		12.6% (inactive)
CC/C(C)=N/Nc1nc2sc3c(c2c(=O)[nH]1)CC(C)(C)OC3		1.15% [at 76.4 µM] (inactive)
O=C(CN1CCOCC1)Nc1ccccc1		4.65% [at 76.4 µM] (inactive)
COc1ccccc1-c1nc(SC)n[nH]1		-3.53% [at 76.4 µM] (inactive)
COC(=O)c1cc2occc2n1Cc1nc(-c2ccc(C)cc2)oc1C		-11.8% (inactive)
O=C(CSCc1cnn(-c2ccccc2)c1-n1cccc1)NCc1ccccc1Br		-1.5% (inactive)
COc1ccc(Cn2cc(C(=O)c3ccc(C)cc3)c(=O)c3cc(OC)c(OC)cc32)cc1		-8.05% (inactive)
CCn1c2ccccc2c2cc(NC(=O)COC(=O)c3ccccc3Br)ccc21		11.5% [at 76.4 µM] (inactive)
COc1ccc(N2CCN(c3ccc([N+](=O)[O-])cc3Cl)CC2)cc1		9.13% [at 76.4 µM] (inactive)
O=C(CCc1ccccc1)NNc1ccc(F)cc1	20 µM (active)	
Cn1cnc([N+](=O)[O-])c1Nc1ccccc1O	7.88 µM (active)	
CC(=O)N1CCN(c2ccc(NCc3ccc(C(C)C)cc3)cc2)CC1	31.6 µM (active)	
COc1ccc(NC(=O)N2CCC(Cc3ccccc3)CC2)cc1		17.3% [at 76.4 µM] (inactive)
CCC(O)CNc1nc(-n2nc(C)cc2C)nc2sc3c(c12)CC(C)(C)OC3 (configuration not stated)		-8.09% [at 76.4 µM] (inactive)
CCOc1ccc(N(CC)S(=O)(=O)N2CCCC(C(=O)NCc3ccc(SC)cc3)C2)cc1 (configuration not stated)		11.1% (inactive)
COc1ccccc1C1=Nc2cccc3cccc(c23)N1	17.6 µM (active)	
O=C(Nc1ccc2nc(SCC(=O)N3CCCc4ccccc43)sc2c1)c1ccc(Cl)cc1		-2.34% (inactive)
Cc1cc(Nc2ccccc2)n(C(=O)c2ccc(N)cc2)n1		-16% [at 76.4 µM] (inactive)
COc1ccc2c(Sc3ccc(C)cc3)c(C(=O)NC(C)c3ccccc3)[nH]c2c1 (configuration not stated)		-10.9% (inactive)
